# Most compounds without a hit are left out; they make up all but 17% or so of the library.
# DT40 TDP1 CPT: DT40-hTDP1 cell growth loss with CPT; chicken DT40 Tdp1-/-;hTDP1 cells + 20 nM CPT, ATP luminescence, 48 h; Potency, µM (doses to about 46.2 µM), for the others: top-dose activity change, negative = growth inhibition, hits mostly inhibitors; actives 12% (n = 420,000); AID 686979; further: on the % scale 0 is the no-effect control and ±100 the full control effect; nearly all actives have a fitted effect of over 55% in size
#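 Cell growth measured by CellTiter-Glo luminescence after a minimum 48 h, 37 C compound exposure with 20 nM CPT in Tdp1-knockout DT40 cells stably expressing hTDP1, seeded 400/well; qHTS titration format.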
# HepG2 tox: kills HepG2 cells in TGF-b inhibitor counter-screen; actives 0.76% (n = 410,000); Potency, µM (highest dose often 46.1 µM), for inactives: top-dose activity change, negative = cytotoxicity, actives largely listed as cytotoxic; HepG2 CAGA-GFP viability, ATP luminescence, 18 h
#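 HepG2 CAGA-GFP cells (1000/well, DMEM with 1% FBS) received compound, then TGF-beta at 500 pg/mL final, and were incubated 18 hours at 37 degrees C. Viability was read by CellTiter-Glo luminescence. Media-only wells were set as complete cell-killing and DMSO as no toxicity.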
# S2 tox: viability counter-screen for ATXN expression inhibitors; S2 cells (HEK-293 line with an ATXN2-luciferase reporter) viability, CellTiter-Fluor protease fluorescence, 24 h; Potency, µM (doses to about 56.7 µM), actives largely listed as cytotoxic; actives 0.49% (n = 400,000); AID 651635; further: nearly all actives have a fitted effect of over 40% in size
# ATXN2 expr inh: ATXN2 expression inhibition | actives 0.72% (n = 360,000) | Potency, µM (highest dose often 57 µM), for inactives: at the top dose activity change, negative = inhibition, most hits filed as inhibitors | HEK-293 ATXN2-luciferase reporter, luminescence, 24 h; further: on the % scale 0 is the no-effect control and ±100 the full control effect; nearly all actives have a fitted effect of over 55% in size
#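 ATXN2-luciferase reporter cells (luciferase flanked by upstream and downstream ATXN2 gene portions) were treated 24 h at 37 °C with compounds at up to 57 uM. SteadyGlo luminescence gave expression; GF-AFC fluorescence gave viability.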
# TGFb inhibitor: inhibitors of TGF-b signaling; Potency, µM (doses to about 46.1 µM), for the others: at the highest dose activity, negative = inhibition, usual class: inhibitors; HepG2 CAGA-GFP TGF-b/SMAD3 reporter, GFP fluorescence, 18 h; TGF-beta stimulated, 500 pg/mL final; actives 1.2% (n = 410,000); further: on the % scale 0 is the no-effect control and ±100 the full control effect; nearly all actives have a fitted effect of over 65% in size
#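 TGF-beta reporter screen: HEPG2 CAGA-GFP, 1% FBS, 500 pg/mL TGF-beta final, 18 h; per-cell GFP summed per well; curves fitted and categorized by class.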
# DT40 TDP1 no CPT: qHTS for Inhibitors of human tyrosyl-DNA phosphodiesterase 1 (TDP1): qHTS in cells in absence of CPT | DT40 Tdp1-/- hTDP1 cells, no CPT, ATP luminescence, 48 h | Potency, µM (top dose mostly 46.2 µM), inactives show top-dose activity change, negative = growth inhibition, most hits filed as inhibitors | actives 15% (n = 420,000); further: on the % scale 0 is the no-effect control and ±100 the full control effect; nearly all actives have a fitted effect of over 55% in size
#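 A cellular qHTS used chicken DT40 cells lacking endogenous Tdp1 but carrying stably transfected human TDP1. Compounds were applied without camptothecin, and cell growth kinetics were judged by ATP-dependent luminescence after ≥48 hr.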
# * hit, by the source's call; i = inactive; ? = inconclusive; . = not tested or not shown; ! = a repeat was not active; [ ] = remark or other dose. The call rests on the fitted dose curve; in most records, active means well fitted curve in the direction sought with a large enough effect; inconclusive means small, poorly fitted or top-dose-only effect, or another doubt; inactive means no such curve, though single readings can be large; an effect the other way counts as inactive or inconclusive. Potency means the concentration at half of the fitted maximal effect.
SMILES,DT40 TDP1 CPT,HepG2 tox,S2 tox,ATXN2 expr inh,TGFb inhibitor,DT40 TDP1 no CPT
O=C(Nc1ccc(NC(=O)c2cccs2)c(Cl)c1)c1cccs1,?,-9%,?,62%,57%,?
Cc1ccc(S(=O)(=O)N2CCC(C(=O)OCCOc3ccccc3)CC2)cc1C,-9%,-2%,i,3%,-20%,0.18µM*
Cc1nnc(SCC(=O)Nc2cc(C(C)(C)C)nn2-c2ccccc2)s1,-10%,-4%,i,-10%,3%,-28%
COc1cc(OC)cc(-n2c(=O)c3sccc3n(Cc3ccc(F)cc3)c2=O)c1,-19%,7%,i,5%,19%,?
COc1ccc(-n2nc3c(N4CCC(C(=O)NC5CCCCC5)CC4)nnc(C)c3c2C)cc1,13µM*!,0%,i,-2%,2%,15µM*!
Cc1ccc(NC(=O)c2nc[nH]c2C(=O)NCCCCCNC(=O)OC(C)(C)C)cc1,?,-55%,.,?,?,16µM*
CCOC(=O)[C@]12CCCC=C1N(CCc1ccc(OC)c(OC)c1)C(=O)[C@H](CC(=O)NCCCN1CCCC1=O)C2,8%,.,.,.,.,1%
CC(=O)Nc1cc(C(C)C)c(O)c(C(C)C)c1,-7%,-54%,i,-12%,-9%,-27%
Cc1ccc(S(=O)(=O)Nc2cc(Br)cc3cccnc23)cc1,.,-26%,.,.,?,.
O=C(CCc1nc2ccccc2s1)Nc1cccnc1,-25%,-12%,i,10%,1%,-29%
CC(C)(C)NC(=O)CSc1nccn1Cc1ccccc1,-25%,9%,i,2%,?,-19%
CCOC(=O)c1cccc(NC(=O)C2CCCN(S(=O)(=O)c3c(C)nn(C)c3C)C2)c1 (centres undefined),21µM*,-3%,i,-8%,-14%,?
Cc1cccc(N2CCN(C(=O)Cn3c(=O)c4cccn4c4ccc(F)cc43)CC2C)c1 (centres undefined),18µM*,-29%,.,.,-6%,18µM*
Cc1nn2c3ccccc3nc2c2ccccc12,?,16µM*,i,7%,?,?
Cc1sc2nc(C3CC3)nc(N3CCN(C(=O)c4ccc(F)cc4)CC3)c2c1C,?,-2%,i,?,?,23µM*
CN(C)S(=O)(=O)Oc1cccc(C(=O)Nc2ccccc2Cl)c1,?,-18%,i,37%,11%,?
COc1ccc2cc(C(=O)/C=C/c3cc(OC)c(O)c(OC)c3)ccc2c1,10µM*,18µM*,?,-14%,?,9.2µM*
COc1ccc(C)cc1NC(=O)NC1CCN(Cc2ccccc2)CC1,23µM*,-54%,i,-17%,-11%,?
CCSc1ncc(Cl)c(C(=O)N2CCN(c3ccc(OC)cc3)CC2)n1,?,-26%,i,-3%,-23%,?
COCc1ccc(CN2CCOc3c(cc(-c4ccc(SC)cc4)cc3OC)C2)o1,1%[9.04 µM],.,i,.,.,-21%
CCN(c1ccccc1)S(=O)(=O)c1ccc(Cl)c(C(=O)NC2CCN(Cc3ccccc3)CC2)c1,9.2µM*,-18%,?,?,?,6.5µM*
Cn1c(N)c(NC(=S)NC2CCCCC2)c(=O)n(C)c1=O,1%,12%,i,0%,19%,-12%
Cc1nc(-c2ccccc2)sc1CCNC(=O)C(=O)Nc1ccc2c(c1)OCO2,.,-3%,?,-10%,-8%,.
Oc1ccc(NCc2ccccc2OCc2ccccc2)cc1,18µM*,11µM*!,.,?,8.9µM*,23µM*
COc1ccc(-n2nnnc2CNC(=O)C(=O)c2c(C)[nH]c3ccccc23)cc1,7%,0%,i,-7%,4%,?
SMILES,DT40 TDP1 CPT,HepG2 tox,S2 tox,ATXN2 expr inh,TGFb inhibitor,DT40 TDP1 no CPT
CCOc1ccc(N(CC(=O)NCc2ccc(OC)cc2)S(C)(=O)=O)cc1,?,-5%,i,.,1%,-24%
CCOc1ccc(NC(=O)c2ccc(CN3C(=O)C(C)=C(c4ccc(C)cc4)S3(=O)=O)cc2)cc1,-10%,-7%,.,.,?,?
O=[N+]([O-])c1cccc(-c2ccc(C(=S)N3CCOCC3)o2)c1,-7%,-15%,i,52%,2%,?
O=C(CSc1nccn1-c1ccc(Cl)cc1)N1CCCc2ccccc21,?,2%,i,1%,-28%,15µM*
CCCCCCCCCCCCCCCC(=O)OC[C@@H](O)[C@H]1OC[C@H](O)[C@H]1O,4%,.,.,.,.,-14%
Cc1ccccc1-c1nc(CN2CCCC(C(=O)NCc3cccnc3)C2)c(C)o1 (centres undefined),23µM*,-19%,.,.,0%,16µM*
COc1ccccc1CNC(=O)C1CCCN(c2nnc(C)c3c(C)n(-c4ccccc4)nc23)C1 (centres undefined),21µM*,-53%,?,-10%,?,21µM*
COCCNC(=O)CCC1CCN(Cc2cccc(Oc3ccccc3)c2)CC1,4%,-24%,i,-3%,25%,1%
Cn1cccc1C(=O)N1CCC2(CCN(Cc3ccccc3)CC2)CC1,0%,.,.,.,.,-6%
O=C(COC(=O)C1=NN(c2ccccc2)C(=O)CC1)Nc1nc(-c2ccc(F)cc2)cs1,?,-23%,i,6%,1%,-18%
Cc1noc(C)c1CSCc1ccc(Cl)cc1,-14%,3%,i,-11%,4%,2%
CC(=O)c1cccc(NC(=O)c2nc(-c3ccccc3)n(-c3ccccc3C)n2)c1,26µM*,-16%,i,-1%,8%,21µM*
COc1cc(C2C(C(=O)c3ccc(C)o3)=C(O)C(=O)N2c2cc(C)on2)ccc1OCc1ccccc1 (centres undefined),?,-7%,i,.,-21%,29µM*
COc1cc(C2C(C#N)=C(N)Oc3cc(C)oc(=O)c32)cc(OC)c1OC (centres undefined),?,3%,i,3%,21%,23µM*
COc1ccc(S(=O)(=O)Cc2ccc(C(=O)NC3CCCCCC3)o2)cc1,15µM*,3%,i,-6%,-3%,?

# Bioassay records deposited in PubChem by National Center for Advancing Translational Sciences (NCATS).
